About 620 (0.23%) of roughly 270,000 compounds were called active. Where a call stands in place of a potency, no number is given. Not shown: some 12% with an inconclusive outcome. Calls come from the whole dose curve; as a rule, active = well fitted inhibition curve with a large enough effect in the polarisation, with a control signal flat (not every such curve was filed as active); inconclusive = small, poorly fitted or top-dose-only effect, or effect the other way, or a change in a side signal; inactive = no such curve, though single readings can be large or run the other way; the % refers to the polarisation. This excerpt belongs to a sample that is enriched for actives.

The record followed here is PubChem BioAssay AID1768 (National Center for Advancing Translational Sciences (NCATS), 2009).
Potency is the fitted concentration of half-maximal effect.

Menin (Homo sapiens), sequence (O00255 whole entry, looked up, the tested form may be a part): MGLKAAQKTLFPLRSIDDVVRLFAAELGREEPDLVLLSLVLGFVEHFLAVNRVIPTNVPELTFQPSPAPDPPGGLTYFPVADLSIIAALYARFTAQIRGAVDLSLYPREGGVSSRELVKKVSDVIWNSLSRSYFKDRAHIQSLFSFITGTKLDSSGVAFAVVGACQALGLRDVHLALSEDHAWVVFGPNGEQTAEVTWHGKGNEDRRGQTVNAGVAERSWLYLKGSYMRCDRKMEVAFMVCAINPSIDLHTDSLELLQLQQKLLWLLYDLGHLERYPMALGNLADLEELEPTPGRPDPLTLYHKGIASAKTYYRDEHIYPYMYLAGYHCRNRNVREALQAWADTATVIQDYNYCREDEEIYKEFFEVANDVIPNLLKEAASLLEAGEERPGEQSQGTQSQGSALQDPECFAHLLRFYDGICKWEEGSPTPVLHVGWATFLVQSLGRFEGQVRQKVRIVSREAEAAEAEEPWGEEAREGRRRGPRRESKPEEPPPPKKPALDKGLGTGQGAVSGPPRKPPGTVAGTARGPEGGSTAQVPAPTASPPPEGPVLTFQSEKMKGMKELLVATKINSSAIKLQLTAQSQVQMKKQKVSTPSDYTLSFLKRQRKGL

This assay concerns the target Menin (Homo sapiens) (UniProt O00255). As to the kind of experiment: qHTS Assay for Inhibitors Targeting the Menin-MLL Interaction in MLL Related Leukemias: Competition With Texas Red Labeled MLL-derived Mutant Peptide. Particulars: fluorescence polarization; series mostly up to 61.6 µM. An excerpt:
qHTS Assay for Inhibitors Targeting the Menin-MLL Interaction in MLL Related Leukemias NIH Chemical Genomics Center [NCGC] NIH Molecular Libraries Probe Centers Network [MLPCN] MLPCN Grant: MH084875-01A1 Assay Submitter (PI): Jolanta Grembecka, Tomasz Cierpicki, University of Virginia Translocations of the MLL (Mixed Lineage Leukemia) gene are frequently found in human leukemias affecting both children and adults. Fusion of MLL to one of more than 60 genes results in generation of oncogenic proteins upregulating Hox genes, which are vital to blood cell development. Patients harboring fusion of the MLL gene suffer from aggressive leukemias and respond poorly to available therapies. All of the oncogenic fusion proteins have a preserved N-terminal fragment of MLL that has been identified to interact with menin. It has been recently discovered that association with menin is critical to the leukemogenic activity of the MLL fusion oncoproteins. Selective targeting of the menin-MLL interaction could provide an attractive therapeutic approach to develop novel drugs for MLL-related leukemias. Small molecules blocking the menin-MLL interaction should reverse the oncogenic potential of MLL fusion proteins. We have developed and optimized a fluorescence polarization-based assay for the identification of Menin-MLL inhibitors. The assay was run employing two different MLL-derived peptides. The present assay uses a 12 amino acid peptide labeled with fluorescein at its N-terminus. This peptide consists of the menin high affinity binding motif from MLL and is potently bound by menin. Another peptide with a mutated sequence, labeled with Texas Red, was used in parallel as a less stringent screen for inhibitors.
The Menin protein, the MLL-wild type (w.t.) derived peptide (N-terminal 12 amino acids), the MLL-derived peptide labeled with Texas Red and the MLL-w.t. peptide labeled with Fluorescein were kindly supplied by laboratory of Dr. Jolanta Grembecka, University of Virginia. All protein and peptide solutions were stored in single use aliquots at -80C. The Eu3+ Cyrptate-conjugated mouse monoclonal antibody anti-6 Histidine (Eu3+-AB) and the Streptavidin-XL665 conjugate (XL665) were purchased from Cisbio International (Bedford, MA). All antibody and XL665 conjugate solution stocks were stored in single use aliquots at -20C. The Buffer components for all assays were purchased from Sigma-Aldrich (St. Louis, MO) and Invitrogen (Carlsbad, CA). FP Assay Reagents: 1. FP reaction buffer: 50 mM Tris-HCl pH 7.5, 50 mM NaCl, 1mM DTT. Before use, 0.05% BSA is added. 2. Menin protein, MLL-w.t. labeled with fluorescein, MLL-mutant peptide labeled with texas red. Stored in singe use aliquots at -80C. 3. MLL-w.t. unlabeled peptide as positive control: 10 uM final in FP buffer. FP Assay Procedure: 1. Prepare Menin at 200 nM, MLL-w.t.-fluorescein at 25 nM, and MLL-mutant-texas red at 50 nM mixture in FP buffer. 2. Prepare Menin at 200 nM, MLL-w.t.-fluorescein at 25 nM, MLL-mutant-texas red at 50 nM, and 10 uM MLL-w.t. unlabeled mixture in FP buffer. 3. Prepare MLL-w.t.-fluorescein at 25 nM and MLL-mutant-texas red at 50 nM mixture in FP buffer. 3. Dispense 4 ul per well of reagent in step 1 in columns 2, 4 - 48 in a black 1536 well plate, dispense 4 ul per well of reagents from steps 2 and 3 in columns 1 and 3 respectively. Incubate plate at ambient for 15 minutes. 4. Transfer 23 nl per well of compound to plate and incubate at ambient for 1 hr. 5. Read fluorescence polarization for each label using the PerkinElmer Envision. Envision protocol for fluorescein: FITC FP Dual Enh Mirror, Excitation filter 480, Emission filter (1) P-pol 535, Emission filter (2) S-pol 535 Envision protocol for texas red: FP Dual Enh Mirror, Excitation filter 555, Emission filter (1) P-pol 632, Emission filter (2) S-pol 632
(In general: In qHTS, concentration-response curves come from the screen itself.)
On to `Cc1cc2oc(=O)cc(CN(C)Cc3ccc(OC(F)F)cc3)c2cc1Cl`, for which the Potency result is “inactive”.

`CCN1C(=S)N[C@@H](c2cccc(C(F)(F)F)c2)C(C(=O)OC)=C1C`: the Potency entry was “inactive”.

Consider `CCC(CC)COC(=O)C1=C(C)NC(=O)NC1c1ccc([N+](=O)[O-])cc1` (configuration not stated), for which the Potency result is “inactive”.

On to `CCCC[C@]12Cc3cc(OC)c(OC)cc3C(O1)C1=C(CC3(CCCCC3)OC1=O)O2`, for which the FP activity change, negative = inhibition was -17.1% [at 11.7 µM] (inactive).

Regarding `O=C(O)Cc1ccc(NC(=O)c2cccs2)cc1`, the Potency entry is “inactive”.

On to `CN(C)c1ccnc(Oc2ccc(F)cc2)c1C#N`, for which the Potency result was “inactive”.

Take `CCOC(=O)c1ccccc1NS(=O)(=O)c1c(C)nc2sccn2c1=O`: the Potency result is “inactive”.

Take `CCOc1cc(-c2cc(-c3ccc(NC(C)=O)cc3)nc(N)c2C#N)ccc1O`: the Potency result is “inactive”.

With `COC(=O)c1ccccc1NC(=O)C1CCN(C(=O)N2CCOc3ccccc32)CC1`, the Potency result is “inactive”.

Take `Cc1cccc(OC(C)C(=O)N2CCc3ccccc3C2)c1` (configuration not stated): the Potency result was “inactive”.

`O=C(c1cc(C(=O)N2CCN(c3ccc(F)cc3)CC2)cc([N+](=O)[O-])c1)N1CCN(c2ccc(F)cc2)CC1`: the Potency result was “inactive”.

With `CC1CC(C)CN(CCCNC(=O)c2csc3c2CCCCC3)C1` (configuration not stated), the Potency entry was “inactive”.

Take `COc1ccc(CN2CCCC(N3CCc4ccccc4C3)C2)c(O)c1` (configuration not stated): the Potency entry is “inactive”.

As for `CCc1ccc(N(C(=O)c2csnn2)C(C(=O)NC2CCCCC2)c2cccnc2)cc1` (configuration not stated), the Potency entry was “inactive”.

`CCCN1CCC(=O)N(C(CSc2ccc(C)cc2)Cc2ccccc2)CC1` (configuration not stated): the Potency entry was “inactive”.

Consider `Cc1cc2c(c(=O)n1Cc1ccccc1)C1O[C@](CCCCN3C(=O)c4ccccc4C3=O)(Cc3ccccc31)O2`, for which the FP activity change, negative = inhibition is 12.4% [at 11.7 µM] (inactive).

Regarding `CN(Cc1ccccc1)C(=O)C1CCCN(c2ncnc3c2nc2n3CCCCC2)C1` (configuration not stated), the Potency entry was “inactive”.

For `COc1cc(C(=O)NCc2ccncc2)cc(Br)c1OCc1ccccc1`, the Potency entry was “inactive”.

`CC(=O)N1CCOc2ccc(S(=O)(=O)N3CCN(c4cccc(C(F)(F)F)c4)CC3)cc21`: the Potency result is “inactive”.

For the compound `COCCNc1ncnc2ccc(-c3cccnc3)cc12`, the Potency was 31.6 µM (active).

As to `COC(=O)c1ccc2c(=O)n(CCN3CCOCC3)c(SCC(=O)Nc3cccc(OC)c3)nc2c1`, the Potency result was “inactive”.

Turning to `CCNC(=O)c1cnn(-c2ccccc2)c1-c1ccccc1`, the Potency entry is “inactive”.

Consider `COc1ccc(-c2ccc(OC)c(C3C4C=CCC(C)C4C(=O)N3Cc3ccccc3)c2)cc1C` (configuration not stated), for which the Potency entry was “inactive”.

With `CCOc1ccc(N(CC(=O)NCCc2ccc(F)cc2)S(=O)(=O)c2ccccc2)cc1`, the Potency entry was “inactive”.

Take `Cc1ccc(S(=O)(=O)c2nc(-c3cccs3)oc2NCc2cccnc2)cc1`: the Potency result is “inactive”.

`O=S(=O)(NC1CCCCC1N1CCN(c2ccccc2F)CC1)c1ccccc1` (configuration not stated): the Potency entry was “inactive”.

On to `Cc1ccc(CNC(=O)C2(C(F)(F)F)C/C(=C\CCO)CCCO2)o1` (configuration not stated), for which the Potency entry was “inactive”.

`CCCN1CC=C2C(C#N)=C(N)C(C#N)(C#N)C(c3cc(OC)ccc3OC)C2C1` (configuration not stated): the Potency entry is “inactive”.

In the case of `CCOc1ccc(NC(=O)c2nc(SCC)ncc2Cl)cc1`, the Potency result was “inactive”.

Take `CCN(C(=O)C1CCCN(c2nc(-c3ccc(OC)cc3)no2)C1)c1ccc(OC)cc1` (configuration not stated): the Potency result was “inactive”.

For the compound `Cc1ccc(C(=O)NC23CC4CC(CC(C4)C2)C3)c(Cl)c1`, the Potency entry was “inactive”.

Regarding `O=C(NNC(=O)c1cc2c(s1)CCCC2)c1ccccc1`, the Potency result was “inactive”.

As for `O=C(NCCc1c[nH]c2ccccc12)C1CCN(Cc2ccc(Br)cc2)CC1`, the Potency entry was “inactive”.

`COc1ccc(-c2nc3c(s2)CCc2onc(-c4ccc(OC)cc4)c2-3)cc1`: the Potency entry was “inactive”.

Consider `CCOC(=O)c1c(N)sc(C(C)=O)c1C`, for which the Potency result is “inactive”.

For the compound `CCn1cc(CN2CCN(CC(C)(C)C)C(CCO)C2)c2ccccc21` (configuration not stated), the Potency result was “inactive”.

As to `COc1ccc(CCNC(=O)CSCc2ccc(Br)cc2)cc1OC`, the Potency result was “inactive”.

Regarding `COC(=O)c1sc(=S)n(-c2ccccc2)c1N`, the Potency entry is “inactive”.

As to `N#Cc1ccc(-c2ccc(Cl)cc2)nc1Oc1ccc(F)cc1`, the Potency was 20 µM (active).

Turning to `CCc1ccc(NC(=O)C(=O)NNC(=O)c2cccs2)cc1`, the Potency result was “inactive”.

As to `O=C1CN(Cc2ccccc2)S(=O)(=O)c2ccccc21`, the Potency entry is “inactive”.

Take `CN(C)c1ccc(N/C=C/C(=O)C(F)(F)F)cc1`: the Potency was 28.2 µM (active).

Turning to `COc1cc(C(=O)NC2CCN(Cc3ccccc3)CC2)cc(Cl)c1OC(C)C`, the Potency entry was “inactive”.

For the compound `CC(C)C[C@H]1CN=C(Nc2ccccc2)N1CC1CCCCC1`, the Potency result is “inactive”.

Turning to `Cc1c(C)c2c(OCC(=O)NCCCO)cc3c(c2oc1=O)CCC(C)(C)O3`, the Potency entry was “inactive”.

As to `CC(C)C[C@@H](COc1ccccc1)N1CCN(CC(C)C)CCC1=O`, the Potency result was “inactive”.

As for `Cc1ccccc1OCC(=O)Nc1ccc(S(=O)(=O)N2CCOCC2)cc1`, the Potency entry is “inactive”.

`O=S(=O)(Nc1cccc(Oc2ccc(Cl)cc2)n1)c1ccc(F)cc1`: the Potency result is “inactive”.

Take `COc1ccc(OC)c(CNC(=O)Cn2nc(C)c3c(C)n(-c4ccc(C)cc4)nc3c2=O)c1`: the Potency entry is “inactive”.

Consider `CCN(CC)c1ccc(C(=O)Nn2c(C)nc3ccccc3c2=O)cc1`, for which the Potency entry is “inactive”.

On to `C/C(=N\NC(=O)c1ccoc1C)c1ccccc1O`, for which the Potency result is “inactive”.

As to `Cc1ccc(C)c(N2CCN(C(=O)CCCn3c(=O)c4cccn4c4cccnc43)CC2)c1`, the Potency result is “inactive”.

Consider `COc1ccc2[nH]c(C(=O)N/N=C/c3cc(OC)c(OC)c(OC)c3)cc2c1`, for which the Potency result is “inactive”.

Turning to `Cc1ccc(N(Cc2ccccc2O)C(=O)c2ccccc2F)cc1`, the Potency result is “inactive”.

In the case of `CC(Cc1cccs1)N(Cc1ccc(Cl)cc1)C(=O)c1ccncc1` (configuration not stated), the Potency result was “inactive”.

For `COc1cc(C(=O)NCc2cc3cc(Cl)ccc3n2C)cc(OC)c1OC`, the Potency entry is “inactive”.

With `FC(F)(F)c1nnc2c3ccccc3c(Cl)nn12`, the Potency result was “inactive”.
